Laboratory results: PubChem BioAssay
Active and inactive are the calls of the source. Unless noted, the rule behind the calls is not given here.

Experiments:
[1] = tested on: Wnt5a (protein binding on small-molecule microarray); assay: small molecules binding Wnt5a protein – biophysical, small-molecule microarray, 635/667 nm fluorescence, primary screen (AID 1142); conditions: 635 nm fluorescence, higher = more signal;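 note: fluorescence read at 667 nm with signal to noise per printed feature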
[2] = ATP-based viability of Huh7 replicon cells – cell-based, CellTiter-Glo luminescence, basal, 48 h, cytotoxicity control for HCV replication inhibitor project, primary screen (AID 1143); conditions: higher = more signal, called active from +8 up or from −8 down;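 note: Huh7 hepatoma cells carrying a hepatitis C replication reporter with no stimulus; test concentration not given here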
[3] = Pseudomonas biofilm growth suppression – PAO1 strain, BacTiter-Glo luminescence, LB-PBS, primary screen (AID 1144); conditions: P. aeruginosa PAO1 biofilm, 12 h, higher = more signal
[4] = basal CRE-LacZ reporter activity in PC12 – cell-based, unstimulated, primary screen (AID 1145); conditions: no forskolin, luminescence, 4.5 h, higher = more signal, called active from +8 up or from −8 down
[5] = forskolin-driven CRE-LacZ activity in PC12 – cell-based, CRE-LacZ reporter, forskolin-stimulated, primary screen (AID 1146); conditions: luminescence, 4.5 h, higher = more signal, called active from +8 up or from −8 down;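 note: PC12 cells with 6xCRE LacZ reporter stimulated by forskolin 10 µM; beta-galactosidase reporter signal reflecting CREB driven transcription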
[6] = target: Streptavidin (Streptomyces avidinii) (UniProt P22629); assay: compounds binding control protein streptavidin – biophysical, small-molecule microarray, 635/667 nm fluorescence, artefact control for SMM compound annotation, primary screen (AID 1147); conditions: higher = more signal;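 note: signal reflects streptavidin binding to arrayed compounds as a control protein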
Streptavidin (Streptomyces avidinii), sequence (P22629 whole entry, looked up): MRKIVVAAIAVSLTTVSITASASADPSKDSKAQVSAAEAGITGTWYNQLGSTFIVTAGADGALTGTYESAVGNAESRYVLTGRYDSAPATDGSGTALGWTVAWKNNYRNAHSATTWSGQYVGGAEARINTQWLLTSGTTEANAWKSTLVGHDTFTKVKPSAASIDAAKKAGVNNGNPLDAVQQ

[7] = probe aInhba binding on compound microarray – biochemical, small-molecule microarray, 635/667 nm fluorescence, primary screen (AID 1148); conditions: higher = more signal;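 note: score merges 667nm spot fluorescence with signal-to-noise for antibody binding to printed compounds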
Torsin-1A (Homo sapiens) [8] = target: Torsin-1A (Homo sapiens) (UniProt O14656); assay: TOR1A wild-type binding on microarray – cell lysate, small-molecule microarray, lysate, 635/667 nm, primary screen (AID 1149); conditions: COS7 hTOR1A-WT lysate, 635 nm fluorescence, higher = more signal
Torsin-1A (Homo sapiens), sequence (O14656 whole entry, looked up): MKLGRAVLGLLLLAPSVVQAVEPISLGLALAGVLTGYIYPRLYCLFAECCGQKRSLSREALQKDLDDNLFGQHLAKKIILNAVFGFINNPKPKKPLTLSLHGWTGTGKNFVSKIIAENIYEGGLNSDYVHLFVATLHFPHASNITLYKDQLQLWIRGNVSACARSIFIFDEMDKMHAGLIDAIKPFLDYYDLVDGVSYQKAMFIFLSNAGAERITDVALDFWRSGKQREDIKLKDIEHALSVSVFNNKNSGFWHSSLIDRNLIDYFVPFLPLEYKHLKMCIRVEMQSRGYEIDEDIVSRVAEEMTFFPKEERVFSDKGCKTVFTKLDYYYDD

Torsin-1A (Homo sapiens) [9] = target: Torsin-1A (Homo sapiens) (UniProt O14656); assay: torsin A mutant lysate binding on microarrays – cell lysate, small-molecule microarray, COS7 lysate, 635/667 nm fluorescence, primary screen (AID 1150); conditions: COS7 hTOR1A mutant lysate, 635 nm fluorescence, higher = more signal;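 note: score pools 667 nm emission and signal to noise measuring lysate protein binding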
[10] = tested on: Sonic hedgehog protein (Shh); assay: Sonic hedgehog microarray binding compounds – biochemical, small-molecule microarray, 635/667 nm fluorescence, primary screen (AID 1151); conditions: 635 nm fluorescence, higher = more signal;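 note: Shh protein binding to compounds spotted on small-molecule microarray slides; score combines spot fluorescence intensity with signal-to-noise across triplicate slides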

SMILES	composite z-score [1]	z-score [2]	z-score [3]	z-score [4]	z-score [5]	composite z-score [6]	composite z-score [7]	composite z-score (Torsin-1A (Homo sapiens) [8])	composite z-score (Torsin-1A (Homo sapiens) [9])	composite z-score [10]
Cc1ccc(S[C@]2(C(=O)NCCN3CCOCC3)CC(=O)N(Cc3ccccc3Cl)[C@@H]2c2ccc(CO)cc2I)cc1	0.0976	-2.1 (inactive)	-0.0266 (inactive)	-0.581 (inactive)	0.631 (inactive)	-0.343	0.658	-1.69	0.75	-0.316
CC1=C2[C@@H](CCc3ccccc3)OB(O)C[C@@H]2[C@@H]2C(=O)N(Cc3ccccc3)C(=O)[C@@H]2C1	0.0023	-0.23 (inactive)	0.615 (inactive)	0.39 (inactive)	-0.138 (inactive)	-0.189	-0.285	0.572	0.333	0.792
CC(C)[Si](C#CCCCC#N)(O[C@H](c1ccccc1)c1cn(Cc2ccccc2)nn1)C(C)C	0.125	-0.507 (inactive)	-0.319 (inactive)	0.773 (inactive)	-0.0473 (inactive)	0.62	-0.157	0.148	0.194	0.531
COc1ccc([C@H]2OC[C@@H]3C[C@H](Cc4ccccc4)C(=O)N32)cc1	0.204	-3.52 (inactive)	0.305 (inactive)	1.99 (inactive)	0.213 (inactive)	-0.371	-0.0962	0.48	0.0464	0.532
CCCNC(=O)[C@@]1(Sc2ccc(C)cc2)CC(=O)N(C2Cc3ccccc3C2)[C@@H]1c1ccc(CO)cc1I	0.196	-0.812 (inactive)	0.594 (inactive)	-0.374 (inactive)	1.73 (inactive)	0.419	0.27	0.418	0.309	0.737
CC(C)NC(=O)[C@@]1(C)c2ccccc2C(=O)N(Cc2ccc(OC(F)(F)F)cc2)[C@H]1c1ccc(CO)cc1	-0.766	-1.98 (inactive)	-0.539 (inactive)	-0.411 (inactive)	-1.48 (inactive)	-0.933	-0.183	-2.23	0.492	-0.354
O=C(NCCN1CCOCC1)[C@@H]1c2ccccc2C(=O)N(Cc2ccccc2Cl)[C@H]1c1ccc(CO)cc1	-0.38	-0.276 (inactive)	0.11 (inactive)	-0.295 (inactive)	-0.6 (inactive)	-0.831	-0.32	-0.826	1.23	-1.07
NCCCCCNC(=O)[C@@H]1C[C@@H]2C(=O)N[C@@H](CCCCN)C(=O)N2[C@@H]1c1ccc(O)cc1	-0.0113	-0.308 (inactive)	-0.148 (inactive)	0.0205 (inactive)	-0.878 (inactive)	0.811	0.217	0.811	1.59	1.99
C=C(COC)/C(=C/C[C@H](OC(=O)c1ccncc1)c1ccccc1OCCO)c1cc(C(=O)OC)ccc1OC	0.163	-2.17 (inactive)	0.492 (inactive)	11.9 (active)	2.47 (inactive)	-0.275	-0.0136	1.19	0.664	1.71
CCCCCC1=C2CNC(C)(C(=O)OC)C=C2C(C)C1=O (stereo not given)	0.0456	-0.169 (inactive)	0.18 (inactive)	1.34 (inactive)	1.76 (inactive)	-0.162	0.0319	-0.92	-0.38	-0.134
COc1ccc([Si](C)(C)[C@@H]2[C@@H](CCO)O[C@]3(C(=O)N(Cc4cccc(NC(=O)[C@H](C)O)c4)c4ccccc43)[C@H]2C)cc1	0.736	-8.02 (active)	-1.07 (inactive)	10.2 (active)	-1.88 (inactive)	0.887	-0.128	0.23	0.97	0.533
COCCOC(=O)N1C(=O)[C@@]2(c3cc(C#CCCO)ccc31)[C@H](C(=O)Nc1nc3ccccc3s1)[C@H]1C(=O)O[C@H](c3ccccc3)[C@H](c3ccccc3)N1[C@@H]2c1ccc(O)cc1	0.73	-1.16 (inactive)	0.263 (inactive)	-0.168 (inactive)	2.14 (inactive)	0.809	0.279	0.772	0.833	1.06
COC(=O)[C@@]1(Cc2ccc(F)cc2)[C@H]2c3cc(C(=O)N(C)C)n(CCc4ccc(OC)c(Br)c4)c3C[C@H]2CN1C(=O)c1ccccc1	1.88	-4.65 (inactive)	0.167 (inactive)	17.2 (active)	124 (active)	0.221	0.925	0.005	0.741	-1.09
C#Cc1cc2ccccc2oc1=O	-0.365	-0.692 (inactive)	0.534 (inactive)	0.136 (inactive)	6.19 (inactive)	-1.47	-0.149	0.173	-0.539	-1.45
